From PubChem BioAssay AID651813 (National Center for Advancing Translational Sciences (NCATS), 2012) come the findings set out here.

In all, about 2,100 compounds went through this assay and about 1,100 (52%) were called active. Another 27% or so got no clear call; they are omitted. The set was probably picked from earlier hits. The list shows a part of the results. Unmarked numbers belong to inactive results. Calls follow the shape of the dose curve; as a rule, active = well fitted inhibition curve with a large enough effect; inconclusive = small, poorly fitted or top-dose-only effect; inactive = no such curve, though single readings can be large or run the other way.
Potency is read from the fitted curve at half-maximal effect.

Chain of DNA dC->dU-editing enzyme APOBEC-3G (Homo sapiens) (Q9HC16 whole entry, looked up): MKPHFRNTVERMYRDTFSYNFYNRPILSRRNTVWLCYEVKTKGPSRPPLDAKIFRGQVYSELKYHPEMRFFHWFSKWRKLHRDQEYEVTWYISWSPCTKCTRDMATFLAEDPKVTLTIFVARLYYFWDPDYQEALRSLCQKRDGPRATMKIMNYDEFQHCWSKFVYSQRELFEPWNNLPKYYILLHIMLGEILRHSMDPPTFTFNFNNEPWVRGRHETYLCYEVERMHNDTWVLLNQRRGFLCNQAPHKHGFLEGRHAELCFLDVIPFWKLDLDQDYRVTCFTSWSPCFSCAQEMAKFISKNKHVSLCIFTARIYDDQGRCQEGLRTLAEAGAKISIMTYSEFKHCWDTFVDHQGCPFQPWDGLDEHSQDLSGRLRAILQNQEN

This assay has as its target DNA dC->dU-editing enzyme APOBEC-3G (Homo sapiens) (UniProt Q9HC16). Briefly: qHTS for inhibitors of Vif-A3G interactions: Cherry picks counterscreen.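 Also: hits raise yellow fluorescence by blocking Vif-driven A3G-eYFP degradation; nearly all actives have a fitted effect of over 70% in size.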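 As to max response: max response given as percent of control signal.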 The following applies: HeLa A3G-eYFP + Vif (tagged APOBEC3G with the HIV-1 protein that degrades it), eYFP fluorescence, 24 h. A digest of the protocol: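 HeLa cells stably expressing A3G-eYFP and Vif were treated for 24 h at 37 deg C with compounds at several concentrations; yellow fluorescence (Ex 488 nm, Em 500-530 nm) read by Acumen Explorer, MG132 as positive control.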
Consider `Cc1ccc(/C=N/NC(=O)CCCOc2ccc(Cl)cc2Cl)cc1`, for which the Potency was 7.9 µM (active).

`O=C(N/N=C/C=C/c1ccco1)c1ccncc1`: the max response was 0.191%. With `Cc1[nH]c2ccccc2c1/C=C/c1ccc2ccccc2n1`, the Potency is 16.4 µM (active). On to `c1ccc2[nH]c(NN=C3CCCCCC3)nc2c1`, for which the max response is 0.674%. With `N#Cc1ccc(-c2cccs2)nc1SCc1c(F)cccc1Cl`, the Potency was 1.84 µM (active).

Turning to `COc1ccc2c(C)cc(SCC#N)nc2c1`, the Potency is 18.4 µM (active). As to `CCCc1nc2c(C)cc(Br)cn2c1Cc1ccccc1`, the max response is -5.65%. In the case of `CCn1c(CNC(=O)c2cc(OC)c(OC)c(OC)c2)cc2cc(C)ccc21`, the max response is -10.2%.

Take `Cn1cc(/C=C/c2ccc3ccccc3n2)c2ccccc21`: the Potency is 13 µM (active).

In the case of `CCN(CCCN(C)C)c1ccc(/C=C/c2ccnc3ccccc23)cc1`, the Potency is 18.4 µM (active).

`COc1ccc2nc(Nc3nc(CSc4ccc(C)cc4)cc(=O)[nH]3)nc(C)c2c1`: the max response is -26.4%.

On to `c1cc(SC2CCCCC2)cc(-c2nc3cnccn3c2NC2CCCCC2)c1`, for which the max response is 17.4%.

For `N#C/C(N=Nc1ccccc1O)=N\Nc1ccccc1O`, the Potency is 16.4 µM (active). The same measure, in the same setting: in the case of `Cc1ccc(C2NC(=O)c3ccccc3N2)s1` (stereo not drawn) it was 12.5 µM (active); in that of `O=C(c1ccccc1F)n1c2c(c3ccccc31)CCCC2`, 15.8 µM (active). The same measure, in the same setting: in the case of `Cc1cc(/C=C2\SC(=S)N(Cc3ccco3)C2=O)c(C)n1-c1ccccc1` it was 23.1 µM (active). As for `CC(=O)N1CCc2nc3sc(C(=O)c4ccc(F)cc4)c(N)c3c(C(F)(F)F)c2C1`, the Potency was 18.4 µM (active). In the case of `CCCCCCc1cc2cc(-c3nnc(-c4ccccc4O)o3)c(=O)oc2cc1O`, the max response is 54.5%.

With `COCCNC(=S)N/N=C(\C)c1ccc(OC(F)F)cc1`, the max response was -0.557%. `COC(=O)c1sc(N)c(C(=O)OC)c1COC(=O)c1c(C)noc1C`: the Potency is 4.98 µM (active). Consider `CC(C)(C)c1ccc(Cn2c(=O)cnc3ccccc32)cc1`, for which the max response was 3.64%. With `Cn1nnnc1SCCNCc1cc(Br)ccc1OCc1ccccc1Cl`, the max response was -13.4%.

Take `COc1ccc(OC)c2sc(NC(=O)CCS(=O)(=O)c3ccccc3)nc12`: the max response was -5.13%.

In the case of `Cc1ccc(C(=O)NC2c3ccccc3-c3ccccc32)cc1`, the Potency was 1.98 µM (active). Still for that read-out and setting: in the case of `Cn1cc(/C=C2\SC(=S)N(NC(=O)c3cccc(Cl)c3)C2=O)c2ccccc21` it was 8.2 µM (active); in that of `COc1ccc(-c2cnc3c(NC=O)cc(-c4ccccc4)cn23)cc1OC`, 3.14 µM (active). Consider `CCn1c(O)c(/C=N/NC(=O)c2ccncc2)c(=O)n(CC)c1=S`, for which the max response was -1.22%. Take `COc1ccc(C2=NOC(C(=O)NCc3ccc(F)cc3)C2)cc1OC` (stereo not drawn): the Potency is 1.12 µM (active).

Consider `CSc1cccc(NC(=O)c2cc3c(COC(C)=O)cnc(C)c3oc2=O)c1`, for which the max response is 2.84%. Same read-out and setting: in the case of `O=C(NN=Cc1c(O)ccc2ccccc12)c1ccc2c(c1)OCO2` it was 1.53%.

On to `CC(/C=N/NC(=O)c1cc(-c2ccccc2)nc2ccccc12)=C\c1ccco1`, for which the Potency is 2.23 µM (active). In the case of `CC(C)OC(=O)c1ccc(NCc2cc(O)ccc2O)cc1Cl`, the max response was -19.4%.

For the compound `Cc1c(C(=O)C(=O)N2CC=C(c3ccccc3)CC2)c2ccccc2n1C`, the Potency is 7.04 µM (active). As for `O=c1c[n+]([O-])c2ccccc2n1OCc1c(F)cccc1F`, the Potency is 19.8 µM (active).

In the case of `CN(C)c1ccc(/C=C/c2ccnc3ccccc23)cc1C=O`, the Potency is 5.17 µM (active).

For the compound `CSc1nsc(/C=C/Nc2ccc(F)cc2)c1C#N`, the Potency was 16.4 µM (active). `O=C(Oc1ccc(Cl)c2cccnc12)c1ccco1`: the max response was 17.4%.

Regarding `Cc1ccc(CNC(=O)C2CC(c3cc(C(F)(F)F)cc(C(F)(F)F)c3)=NO2)o1` (stereo not drawn), the Potency is 8.86 µM (active). Turning to `CCCn1c(SCC(=O)Nc2ccccc2OC)nnc1-c1ccco1`, the Potency was 17.7 µM (active). Same read-out and setting: in the case of `CCCOc1ccc(C(=O)Nc2cccc(NC(=O)c3ccc(Cl)cc3Cl)c2)cc1` it was 16.4 µM (active). On to `CC(C)n1cnc2c(NCc3ccccc3)cc(N[C@H](C)CO)cc21`, for which the Potency was 15.8 µM (active). The same measure, in the same setting: as for `N#CC1=C(N)Oc2ccc3ccccc3c2C1c1cccnc1` (stereo not drawn), the figure is 6.27 µM (active). As to `CN(C)c1ccc(/C=C/c2ccncc2)cc1`, the Potency was 2.59 µM (active). `CCN(CC)c1ccc2cc(-c3nc(-c4ccc(Cl)cc4Cl)cs3)c(=O)oc2c1`: the max response is 34.3%. Take `N#Cc1c(-c2ccc(F)cc2)c(-c2ccc(F)cc2)nn(CCO)c1=O`: the Potency was 7.04 µM (active). Turning to `Nc1c(C(=O)N/N=C/c2cccnc2)oc2nc(-c3ccccc3)cc(-c3ccco3)c12`, the Potency is 8.2 µM (active).

As for `N#C/C(=C\c1ccc(N2CCOCC2)o1)C(=O)NCCc1ccccc1`, the Potency is 3.26 µM (active).

In the case of `COc1ccccc1-c1c(C#N)c(N)nc2c1CCc1ccccc1-2`, the Potency was 6.27 µM (active). Turning to `COc1cc2c(cc1OC)C(C)N(C(=O)c1cc(C)on1)CC2` (stereo not drawn), the Potency was 0.704 µM (active). On the same count and under the same terms, in the case of `Cc1ccc(/C=N/NC(=O)c2ccc3ccccc3c2)s1` it was 1.58 µM (active); in that of `COc1cc2c(cc1OC)C(C)N(C(=O)c1cc(Cl)nc(Cl)c1)CC2` (stereo not drawn), 12.5 µM (active).

Turning to `Nc1c(C(=O)Nc2nccs2)sc2nc(-c3cccs3)cc(C(F)(F)F)c12`, the Potency is 7.9 µM (active). Consider `COc1cc(/C=C2/SC(=S)N(Cc3ccccc3)C2=O)cc(OC)c1O`, for which the Potency is 12.5 µM (active). With `Cc1cc(NC(=O)Nc2nnc(N(C)Cc3ccccc3)s2)ccc1Br`, the max response was 20.9%. For the compound `CCOC(=O)/C(C#N)=C\C=C1C=CN(C)C=C1`, the Potency was 2.31 µM (active). As for `N#C/C(=C/c1ccc(O)c(O)c1)c1nc2ccccc2[nH]1`, the Potency is 3.14 µM (active). `O=C(Nc1ccc2c(c1)OCCO2)C(=O)c1c[nH]c2ccccc12`: the Potency is 6.27 µM (active). Consider `CCC1=Nc2cc(C(=O)NCc3cccnc3)ccc2Sc2ccc(C)cc21`, for which the Potency is 12.5 µM (active). As to `Cc1ccc2nc(/C(C#N)=C/c3ccc(-c4ccc(C(=O)OC(C)C)cc4)o3)[nH]c2c1`, the Potency was 3.66 µM (active). On the same count and under the same terms, as for `COc1c(-c2ccc(O)c(O)c2)oc2cc(O)cc(O)c2c1=O`, the figure is 7.9 µM (active). In the case of `O=C(Nc1nnc(-c2ccc3c(c2)CCCC3)o1)c1c(F)cccc1F`, the max response is 11.9%. Consider `COc1ccc(NC(=O)/C(C#N)=C/C=C/c2ccco2)cc1`, for which the Potency was 11.2 µM (active). As to `COc1cc(-c2nc3ccc(C)cn3c2NCc2ccccc2)ccc1SC1CCCCC1`, the max response is 34.4%. For `COCCN1C(=O)/C(=C/c2ccc(N3CCCC3)cc2)SC1=S`, the Potency was 7.31 µM (active). For `O=C(N/N=C/c1c(O)n(-c2ccc(Cl)cn2)c(=O)c2ccccc12)c1ccncc1`, the max response was -19.7%. Consider `COc1cccc(C(=O)N/N=C/C(Br)=C/c2ccccc2)c1`, for which the Potency was 2.23 µM (active). On to `CCOC(=O)C1CCCN(C(=O)c2ccc3nc(-c4cccc(OC)c4)oc3c2)C1` (stereo not drawn), for which the Potency is 7.04 µM (active). The same measure, in the same setting: as for `Cc1cc(NC(=O)/C(C#N)=C/c2ccc(-c3ccc(SC(F)F)cc3)o2)n(-c2ccccc2)n1`, the figure is 4.61 µM (active). As to `CCCN1CCc2c(sc(NC(=S)NC(=O)c3ccccc3)c2C#N)C1`, the Potency is 14.6 µM (active). As for `CCOC(=O)c1csc(NC(=O)c2cc(-c3ccccn3)nc3ccccc23)n1`, the max response was -7.52%.

`COc1ccc(OC)c(/C=C/c2nc3ccccc3[nH]c2=O)c1`: the Potency was 7.31 µM (active). For the compound `CC(=O)Nc1cccc(-c2ccnc3c2CC(C)(C(=O)NCc2cccs2)O3)c1` (stereo not drawn), the Potency was 3.14 µM (active). Consider `CCCN(CCC)c1ccc(/C=C/c2ccnc3ccccc23)cc1`, for which the Potency was 14.6 µM (active). On to `O=CNc1ccc2c3c(cccc13)-c1ccccc1-2`, for which the Potency is 11.2 µM (active). Same read-out and setting: as for `COc1cc(C(=O)NCCOc2cc(C)cc(C)c2)cc(OC)c1OC`, the figure is 3.14 µM (active). `CN(C)C(=O)c1cccc(-c2cnc3c(NC=O)cc(-c4ccccc4F)cn23)c1`: the max response was -0.0482%. The same measure, in the same setting: in the case of `CC1C/C(=C/c2cccs2)C(=O)/C(=C/c2cccs2)C1` (stereo not drawn) it was 14.5%. `O=C1NC(=Nc2ccc(O)cc2)S/C1=C/c1ccco1`: the Potency was 8.86 µM (active).

`CS(=O)(=O)N(CC(=O)N1CCN(Cc2ccccc2)CC1)c1ccccc1F`: the max response is -9.78%.

Take `COc1cc(OC)cc(C(=O)Nc2ccc(N3CCN(C(=O)c4cccs4)CC3)cc2)c1`: the Potency is 6.27 µM (active).

`COc1cc(OC)c(C2Nc3cccc4cccc(c34)N2)c(OC)c1`: the max response was 3.06%.

On to `O=c1oc2cc(O)ccc2cc1-c1nc(-c2ccc(Cl)c(Cl)c2)cs1`, for which the Potency is 1.16 µM (active). For `O=C1c2cccc3c(N4CCCCC4)ccc(c23)C(=O)N1c1cccc(O)c1`, the Potency is 2.59 µM (active). For `CN(C)CCN(C(=O)/C=C/c1cccs1)c1nc2c(F)cc(F)cc2s1`, the max response is -22.8%. As for `CCn1ncc(/C=N\NC(=O)c2csc3ccccc23)c1C`, the Potency was 5.59 µM (active). In the case of `Nc1c(C(=O)Nc2ccc(F)cc2)sc2nc(-c3cccs3)cc(C(F)(F)F)c12`, the Potency was 0.82 µM (active).

Consider `CCOC(=O)c1ccc(NC(=O)CSc2nc(-c3cccs3)cc(C(F)(F)F)c2C#N)cc1`, for which the Potency is 23.1 µM (active). Consider `C(=C\c1c[nH]c2ccccc12)/c1nccc2ccccc12`, for which the Potency is 10.3 µM (active). The same measure, in the same setting: in the case of `CC(C)n1c(O)c(N=Nc2ccc(Cl)nn2)c2ccccc21` it was 18.4 µM (active); in that of `CCN(CC)c1ccc(/C=C/c2ccnc3ccccc23)cc1`, 14.6 µM (active).

Regarding `C(=Cc1c[nH]c2ccccc12)c1ccc2ccccc2n1`, the Potency is 20.6 µM (active). As to `COC(=O)C1=C(C)NC2=C(C(=O)CC(c3cccs3)C2)C1c1ccsc1` (stereo not drawn), the Potency is 12.5 µM (active). Regarding `CS(=O)(=O)Nc1ccc(C2=NN(S(=O)(=O)c3ccccc3)C(c3cccs3)C2)cc1` (stereo not drawn), the Potency was 20.6 µM (active).
